About 2,000 (36%) of roughly 5,500 compounds were called active. About 18% were inconclusive and are not listed. No stated cut-off is given here; in the data, active means normalized growth mostly below about 0.91 (no sharp cut-off); inconclusive means no clear call, values can overlap the other calls; inactive means mostly above about 0.92. The list shows a part of the results.
Assay: chemical genetic growth profiling, strain panel (AID 1159580);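 further: tested at 20 µM; growth read once vehicle control cultures reached saturation at 30 °C; 1 = growth at the plate median or of vehicle wells; lower values mean less growth of the strain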
Conditions: growth OD

Measured: normalized growth

Cc1onc(-c2ccccc2Cl)c1C(=O)N[C@@H]1C(=O)N2[C@@H]1SC(C)(C)[C@@H]2C(=O)O
inactive: S. cerevisiae deletion strains, locus YJR066W, strain TOR1, hits give low values 0.986 | S. cerevisiae deletion strains, locus YKL009W, strain mrt4, hits give low values 1.02 | S. cerevisiae deletion strains, locus YKL068W, hits give low values 1.02 | S. cerevisiae deletion strains, locus YKL085W, strain MDH1 (second series), hits give low values 1.02 | S. cerevisiae deletion strains, locus YKL085W, strain MDH1, hits give low values 1.02 | S. cerevisiae deletion strains, locus YKL160W, strain elf1, hits give low values 1.02 | S. cerevisiae deletion strains, locus YKL190W, strain CNB1, hits give low values 1.01 | S. cerevisiae deletion strains, locus YKR001C, strain vps1, hits give low values 1.03 | S. cerevisiae deletion strains, locus YKR026C, strain gcn3, hits give low values 1.05 | S. cerevisiae deletion strains, locus YKR091W, strain srl3, hits give low values 1.02 | S. cerevisiae deletion strains, locus YLL001W, strain dnm1, hits give low values 1.02 | S. cerevisiae deletion strains, locus YLL026W, hits give low values 1.01 | S. cerevisiae deletion strains, locus YLL041C, strain sdh2, hits give low values 1.02 | S. cerevisiae deletion strains, locus YLR027C, strain aat2, hits give low values 1.01 | S. cerevisiae deletion strains, locus YLR039C, strain RIC1, hits give low values 1.02 | S. cerevisiae deletion strains, locus YLR058C, strain SHM2, hits give low values 1.02 | S. cerevisiae deletion strains, locus YLR102C, strain apc9, hits give low values 1.03 | S. cerevisiae deletion strains, locus YLR113W, strain HOG1, hits give low values 1.05 | S. cerevisiae deletion strains, locus YLR221C, strain rsa3, hits give low values 0.979 | S. cerevisiae deletion strains, locus YLR258W, strain gsy2, hits give low values 1.02 | S. cerevisiae deletion strains, locus YLR262C, strain YPT6 (second series), hits give low values 1 | S. cerevisiae deletion strains, locus YLR262C, strain YPT6, hits give low values 1.01 | S. cerevisiae deletion strains, locus YLR268W, strain sec22, hits give low values 1.04 | S. cerevisiae deletion strains, locus YLR320W, strain mms22, hits give low values 1 | S. cerevisiae deletion strains, locus YLR330W, strain CHS5, hits give low values 1.01 | S. cerevisiae deletion strains, locus YLR342W, strain FKS1 (second series), hits give low values 1.02 | S. cerevisiae deletion strains, locus YLR342W, strain FKS1, hits give low values 1.02 | S. cerevisiae deletion strains, locus YLR357W, strain rsc2, hits give low values 1.03 | S. cerevisiae deletion strains, locus YLR370C, strain arc18, hits give low values 1.02 | S. cerevisiae deletion strains, locus YLR371W, strain rom2, hits give low values 1.03 | S. cerevisiae deletion strains, locus YLR384C, strain iki3, hits give low values 1.02 | S. cerevisiae deletion strains, locus YLR418C, strain cdc73, hits give low values 1.04 | S. cerevisiae deletion strains, locus YML016C, strain PPZ1, hits give low values 1.01 | S. cerevisiae deletion strains, locus YML032C, strain rad52, hits give low values 1.01 | S. cerevisiae deletion strains, locus YML120C, strain ndi1, hits give low values 1.04 | S. cerevisiae deletion strains, locus YML124C, strain tub3, hits give low values 1.03 | S. cerevisiae deletion strains, locus YMR058W, strain fet3, hits give low values 1.04 | S. cerevisiae deletion strains, locus YMR078C, strain ctf18, hits give low values 1.04 | S. cerevisiae deletion strains, locus YMR125W, strain sto1, hits give low values 1.04 | S. cerevisiae deletion strains, locus YMR129W, hits give low values 1.01 | S. cerevisiae deletion strains, locus YMR205C, strain PFK2, hits give low values 1.04 | S. cerevisiae deletion strains, locus YMR223W, strain ubp8, hits give low values 1.02 | S. cerevisiae deletion strains, locus YMR231W, strain pep5, hits give low values 1.02 | S. cerevisiae deletion strains, locus YMR263W, strain SAP30, hits give low values 1.02 | S. cerevisiae deletion strains, locus YMR307W, strain GAS1, hits give low values 1.03 | S. cerevisiae deletion strains, locus YNL067W, strain RPL9B, hits give low values 1.02 | S. cerevisiae deletion strains, locus YNL071W, strain lat1, hits give low values 1.01 | S. cerevisiae deletion strains, locus YNL153C, strain GIM3, hits give low values 1.01 | S. cerevisiae deletion strains, locus YNL183C, strain NPR1, hits give low values 0.968 | S. cerevisiae deletion strains, locus YNL209W, strain ssb2, hits give low values 1.01 | S. cerevisiae deletion strains, locus YNL233W, strain BNI4, hits give low values 1.01 | S. cerevisiae deletion strains, locus YNL248C, strain rpa49, hits give low values 0.948 | S. cerevisiae deletion strains, locus YNL250W, strain rad50, hits give low values 1.01 | S. cerevisiae deletion strains, locus YNL271C, strain bni1, hits give low values 1.03 | S. cerevisiae deletion strains, locus YNL298W, strain CLA4, hits give low values 1.04 | S. cerevisiae deletion strains, locus YNL307C, strain MCK1, hits give low values 1.04 | S. cerevisiae deletion strains, locus YNL322C, strain KRE1 (second series), hits give low values 1.01 | S. cerevisiae deletion strains, locus YNL322C, strain KRE1, hits give low values 1 | S. cerevisiae deletion strains, locus YNR049C, strain mso1, hits give low values 1.02 | S. cerevisiae deletion strains, locus YNR052C, strain pop2, hits give low values 1.01 | S. cerevisiae deletion strains, locus YOL012C, strain htz1 1.96 | S. cerevisiae deletion strains, locus YOL147C, strain pex11, hits give low values 1.03 | S. cerevisiae deletion strains, locus YOR001W, strain rrp6, hits give low values 1.04 | S. cerevisiae deletion strains, locus YOR061W, strain CKA2, hits give low values 1.01 | S. cerevisiae deletion strains, locus YOR069W, strain VPS5, hits give low values 1.01 | S. cerevisiae deletion strains, locus YOR070C, strain gyp1, hits give low values 1.01 | S. cerevisiae deletion strains, locus YOR080W, strain dia2, hits give low values 1.03 | S. cerevisiae deletion strains, locus YOR083W, strain WHI5, hits give low values 1.03 | S. cerevisiae deletion strains, locus YOR106W, strain vam3, hits give low values 1.03 | S. cerevisiae deletion strains, locus YOR136W, strain idh2, hits give low values 1.03 | S. cerevisiae deletion strains, locus YOR144C, strain elg1, hits give low values 1.02 | S. cerevisiae deletion strains, locus YOR184W, strain ser1, hits give low values 1.03 | S. cerevisiae deletion strains, locus YOR231W, strain MKK1, hits give low values 1.01 | S. cerevisiae deletion strains, locus YOR265W, strain rbl2, hits give low values 1.02 | S. cerevisiae deletion strains, locus YOR270C, strain vph1, hits give low values 1.04 | S. cerevisiae deletion strains, locus YOR290C, strain snf2, hits give low values 1.01 | S. cerevisiae deletion strains, locus YOR316C, strain cot1, hits give low values 1.03 | S. cerevisiae deletion strains, locus YPL051W, strain arl3, hits give low values 1.02 | S. cerevisiae deletion strains, locus YPL055C, strain LGE1, hits give low values 1.03 | S. cerevisiae deletion strains, locus YPL078C, strain atp4, hits give low values 1.03 | S. cerevisiae deletion strains, locus YPL106C, strain sse1, hits give low values 1.03 | S. cerevisiae deletion strains, locus YPL240C, strain hsp82, hits give low values 1.01 | S. cerevisiae deletion strains, locus YPL241C, strain CIN2, hits give low values 1 | S. cerevisiae deletion strains, locus YPL256C, strain CLN2, hits give low values 1.01 | S. cerevisiae deletion strains, locus YPR119W, strain clb2, hits give low values 1.03 | S. cerevisiae deletion strains, locus YPR141C, strain kar3, hits give low values 1.04 | S. cerevisiae deletion strains, locus YPR163C, strain tif3, hits give low values 1.04 | S. cerevisiae deletion strains, locus YPR167C, strain met16, hits give low values 1.03 | S. cerevisiae deletion strains, strain wtn01, hits give low values 1.02 | S. cerevisiae strains, strain wild type, hits give low values 1.01

From PubChem BioAssay AID1159580 (chemical genetic matrix, 2015)
